# Source: PubChem BioAssay AID1851 (National Center for Advancing Translational Sciences (NCATS), 2009)
# Values joined by “and” are separate entries in the source; they are usually repeats but may differ in a detail not shown here. Equal entries are not always repeated. Hit rate of the full screen: of about 16,000 compounds, about 5,800 (36%) were called active. About 23% were inconclusive and are not listed. The list shows a part of the results. Values without a mark were called inactive. Calls come from the whole dose curve; as a rule, active = well fitted curve in the direction sought with a large enough effect; inconclusive = small, poorly fitted or top-dose-only effect, or effect the other way; inactive = no such curve, though single readings can be large or run the other way.
# Biological target: Cytochrome P450 2C19 (Homo sapiens) (UniProt P33261)
# Sequence (P33261 whole entry, looked up): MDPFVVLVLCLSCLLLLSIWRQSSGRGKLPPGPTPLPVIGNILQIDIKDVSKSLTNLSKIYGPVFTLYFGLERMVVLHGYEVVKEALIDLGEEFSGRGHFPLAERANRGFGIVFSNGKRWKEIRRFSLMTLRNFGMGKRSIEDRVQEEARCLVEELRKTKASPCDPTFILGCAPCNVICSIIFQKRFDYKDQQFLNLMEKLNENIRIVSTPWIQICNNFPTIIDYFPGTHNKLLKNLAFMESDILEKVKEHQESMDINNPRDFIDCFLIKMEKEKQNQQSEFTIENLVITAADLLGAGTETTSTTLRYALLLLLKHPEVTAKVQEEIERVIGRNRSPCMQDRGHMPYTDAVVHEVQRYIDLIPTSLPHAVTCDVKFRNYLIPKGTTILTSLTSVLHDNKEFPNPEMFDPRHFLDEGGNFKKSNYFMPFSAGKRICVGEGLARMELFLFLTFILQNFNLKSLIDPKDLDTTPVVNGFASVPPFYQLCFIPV
# Assay: Cytochrome panel assay with activity outcomes
# Details: recombinant CYP, pro-luciferin dealkylation, luminescence, p450-cyp2c19; series mostly up to 57.1 µM
# % is set by controls: 0 for no effect and ±100 for the full control effect.
SMILES,AC50,"activity, negative = inhibition"
COc1ccc(N(CC(=O)NN=C2CCCC2)S(=O)(=O)c2ccccc2)cc1,6.31 µM (active),
N#Cc1cccc(-c2cncnc2NCc2cccnc2)c1,3.98 µM (active),
CCn1c2ccccc2c2cc(N=C3SC(CC(=O)Nc4ccccc4OC)C(=O)N3C)ccc21 (centres undefined),1.41 µM (active),
N#Cc1ccc(CN2CCC3(CC2)CCN(S(=O)(=O)c2ccccc2)CC3)cc1,inactive,
Cn1cc(-c2nc3cnc(N4CCNCC4)nc3n(C3CC3)c2=O)c2ccccc21,20 µM (active),
COc1ccc(NC(=O)N2CC[C@@]3(CCCN(C(=O)c4cccn4C)C3)C2)cc1,inactive,
S=c1nc[nH]c2c1ncn2Cc1ccco1,,-0.307% [at 11.4 µM]
Nc1ccc(Sc2cnn(-c3ccccc3)c(=O)c2Cl)cc1,0.1 µM (active),
CSc1nc(C)c(CCOC(=O)c2ccccc2)c(=O)[nH]1,15.8 µM (active),
Cc1cccc(NC(=S)Nc2ccc(Br)cc2)c1,0.708 µM (active),
CC(C)CCNC(=S)NC1CCCC1,10 µM (active),
Cc1nc(SCC(=O)Nc2ccc3c(c2)OCCO3)c2oc3ccccc3c2n1,0.562 µM (active),
Cc1ccc(C(=O)N/C(=C/C=C/c2ccccc2)C(=O)NCc2ccco2)cc1,2.24 µM (active),
Cc1oc(-c2ccccc2Cl)nc1CSCC(=O)NC1CC1,14.1 µM (active),
CN(C)C(=O)c1ccc(-c2ccc3ncnc(Nc4ccccc4)c3c2)cc1,inactive,
S=C(NCCSCc1c(Cl)cccc1Cl)Nc1ccccc1,1.41 µM (active),
CCNc1ncc2nc(C)c(=O)n(C3CC3)c2n1,inactive,
COc1ccc(NC(=O)CSc2nc3ccccc3cc2Cc2ccccc2)cc1,0.0282 µM (active),
CC(C)N(C(=O)CSc1nc2ccccc2n1-c1ccccc1)C(C)C,7.94 µM (active),
Cc1cccc(-c2nsc(SCC(=O)Nc3nccs3)n2)c1,1.78 µM (active),
CCOC(=O)Cn1c(-c2ccccc2)nc2ccccc2c1=O,7.08 µM (active),
CC(=O)NCCNc1nc(-c2ccccc2C(F)(F)F)nc2ccccc12,inactive,
CC(=O)NCCc1c(Cc2ccccc2)[nH]c2ccccc12,25.1 µM (active),
COc1ccc(N2CCN(c3nc(Nc4ccc(F)cc4)nc(OC)n3)CC2)cc1,inactive,

SMILES,AC50,"activity, negative = inhibition"
CCN(CC)C(=O)CSc1nnc(-c2ccco2)n1N,inactive,
O=C(N/N=C/c1cccc(F)c1)c1csc2c1CCCC2,7.08 µM (active),
CCOc1ccc(CC(=O)Nc2sc(Cc3ccccc3)c(C)c2C(N)=O)cc1OCC,4.47 µM (active),
C[C@@H]1Cc2ccccc2N1NC(=O)c1ccc(Cl)c(S(N)=O)c1 (some centres undefined),,-36.6% [at 25.6 µM]
CN1CCC[C@@H](CC2c3ccccc3Sc3ccccc32)C1,,-31.2% [at 25.6 µM]
CCOC(=O)c1c(NC(=O)/C=C/c2ccc3c(c2)OCO3)sc(C)c1C,inactive,
COc1cc(C(=O)NCc2cccc3ccccc23)cc(Cl)c1OC,3.16 µM (active),
Cc1ccc(S(=O)(=O)N2CCN(S(C)(=O)=O)C2)cc1,11.2 µM (active),
CCCOc1ccccc1-c1nc2n[nH]nc2c(=O)[nH]1,inactive,
O=C(CSc1c[nH]c2ccccc12)N1CCOCC1,1.58 µM (active),
COc1ccccc1-c1ccc2ncnc(NCc3ccccc3)c2c1,3.98 µM (active),
O=C(O)CN(CCN(CC(=O)O)CC(=O)O)CC(=O)O.[Cu],,-41.9% [at 11.4 µM]
C[C@@H](O)[C@H]1C(=O)N2C(C(=O)O)=C(S[C@@H]3CN[C@H](C(=O)N(C)C)C3)[C@H](C)[C@H]12,,-28.3% [at 25.6 µM]
COc1cccc(Nc2ncc3ncc(=O)n(C4CC4)c3n2)c1,inactive,
CCOC(=O)c1[nH]c(COC(=O)CCOc2ccccc2OC)c(C(=O)OCC)c1C,4.47 µM (active),
FC(F)(F)c1ccccc1-c1nccc(NCc2ccccc2)n1,6.31 µM (active),
Cc1noc(C)c1-c1nc(NCc2cccs2)c2ccccc2n1,inactive,
O=S(=O)(/N=C(/Nc1ccc(F)cc1F)c1ccc(Cl)cc1)c1ccccc1,inactive,
CC(=O)N=c1sccn1CC(=O)c1ccc([N+](=O)[O-])cc1,10 µM (active),
Cn1c(=O)c2[nH]c(CCS)nc2n(C)c1=O,,-13.4% [at 11.4 µM]
CCN(c1nc(N)c(C(=O)N=C(N)N)nc1Cl)C(C)C,inactive,
S=C(Nc1ccccc1)Nc1ccccc1C#Cc1ccccc1,3.16 µM (active),
COc1cc(C)c(Br)cc1S(=O)(=O)NCc1ccccc1,4.47 µM (active),
CC(C)=CCC/C(C)=C/CO/N=C1/C[C@@H](O)[C@@H](O)[C@@H]2[C@@H]3C(=O)N(C4CCCCC4)C(=O)[C@H]3CC[C@H]12,,-23.1% [at 11.4 µM]

SMILES,AC50,"activity, negative = inhibition"
c1ccc(-c2nc(NCCCn3ccnc3)c3oc4ccccc4c3n2)cc1,0.158 µM (active),
C/C=C\C(=O)N(CC)c1ccccc1C,inactive,
CO/N=C(/CNC(=O)c1cccc(Cl)c1)c1ccc(Cl)cc1,0.708 µM (active),
CCN1C(=O)[C@H]2[C@@H]3[C@H](O)[C@H](O)CC(=O)[C@H]3CC[C@H]2C1=O,,-13.9% [at 11.4 µM] and -20% [at 11.4 µM]
CN1C(=O)CC[C@@H]1c1cccnc1,inactive,
O=c1oc2ccccc2cc1-c1csc(NN=C2CCCCC2)n1,1.58 µM (active),
O=c1oc2cc(Oc3ccc(C(F)(F)F)cc3[N+](=O)[O-])ccc2c2c1CCCC2,inactive,
Cn1c(-c2sc(=S)n(-c3ccccc3)c2N)nc2ccccc21,1.41 µM (active),
CCCCS(=O)(=O)NC1=NCN(Cc2ccco2)CN1,inactive,
CN(Cc1ccccc1)C(=O)CC(c1ccccc1)c1cc(Cl)ccc1O (centres undefined),1.78 µM (active),
CN(C)c1ccc(-c2ccc3ncnc(NC4CC4)c3c2)cc1,inactive,
CCS(=O)(=O)c1ccc2c(c1)N(S(C)(=O)=O)CC(C(=O)NCCOC)O2 (centres undefined),inactive,
N#Cc1c(-c2cccs2)nc(SCC(=O)c2cccs2)[nH]c1=O,15.8 µM (active),
O=C(O)c1c(-c2c3ccc(=O)cc-3oc3cc(O)ccc23)cc2ccccc2c1-c1ccccc1,,25.6% [at 11.4 µM]
O=C(Nc1cc(C(F)(F)F)ccc1-n1cncn1)c1ccc(Br)cc1,2.24 µM (active),
N#Cc1ccc(C(c2nnnn2C2CCCC2)N2CCC(Cc3ccccc3)CC2)cc1 (centres undefined),3.55 µM (active),
COc1ccc(C(=O)NCS(=O)(=O)c2ccc(C)cc2)cc1,6.31 µM (active),
C[C@]1(c2ccccc2)O[C@@H]2C[C@@H]3[C@@H]4CCC5=CC(=O)C=C[C@@]5(C)[C@]4(F)[C@H](O)C[C@]3(C)[C@@]2(C(=O)CO)O1,,-7.02% [at 11.4 µM]
C[C@@]12CC(=O)[C@@H]3[C@@H](CCC4=CC(=O)CC[C@]43C)[C@@H]1CC=C2CC(=O)O,,30.4% [at 11.4 µM]
C[C@@H](COc1ccccc1)N(CCCl)Cc1ccccc1,2 µM (active),
CCn1c(C)c(/C=N/Nc2nc3ccccc3s2)c2ccccc21,3.16 µM (active),
N[C@H](C(=O)O)[C@@H]1[C@@H](C(=O)O)C1(F)F,inactive,
Cc1ccc(SCCCn2cnc3ccccc3c2=O)cc1,2.24 µM (active),
CN1C(=O)c2ccccc2C(C(=O)O)C1c1cn(C)c2ccccc12 (centres undefined),inactive,

SMILES,AC50,"activity, negative = inhibition"
CC(=O)[C@@]1(O)CC[C@H]2[C@H]3C[C@@H](C)C4=CC(=O)C=C[C@]4(C)[C@@]3(F)[C@@H](O)C[C@]21C,inactive,
COc1ccc(C(=O)c2cnc3ccccc3c2-c2ccccc2)cc1,5.01 µM (active),
C[C@@]1(C(NC(=O)Cc2ccccc2)c2ccc(-c3ccccc3)cc2)C[C@H]1C1CCCCC1 (some centres undefined),inactive,
Cc1ccc(N2C(=O)C(Cl)=C(NCc3ccccc3)C2=O)c(C)c1,3.16 µM (active),
Cn1c(=O)n(-c2ccc(Cl)cc2)c(=O)c2c3c(sc21)COC(C)(C)C3,20 µM (active),
CCCC/C=C/C(NC(=O)Oc1cccc(C(F)(F)F)c1)c1ccccc1 (centres undefined),3.16 µM (active),
Cc1ccc(S(=O)(=O)NCCn2c(C)cc3ccccc32)cc1,1 µM (active),
N[C@H](CCC(=O)NCC(=O)O)C(=O)O,inactive,
Oc1cc2c(c(Cl)c1O)CCNC[C@H]2c1ccccc1,inactive,
Cc1ccc(C(=O)Nc2ccc(Cc3ccncc3)cc2)cc1[N+](=O)[O-],1.12 µM (active),
CCCCN1C(=O)C(NC(=O)C2CC2)(C(F)(F)F)C2=C1CC(C)(C)CC2=O (centres undefined),20 µM (active),
CSc1ccc2nnc(-c3cccc(F)c3)n2n1,15.8 µM (active),
COc1ccc(OC)c(S(=O)(=O)N2CCC(C(=O)Nc3ccc(C)c(C)c3)CC2)c1,14.1 µM (active),
CS(=O)(=O)N1CCC[C@@]2(CCN(c3ccccn3)C2)C1,inactive,
CCCCCCCCCCCCCCCCCC(=O)NC[C@@H](COP(=O)([O-])OCC[N+](C)(C)C)OCC,25.1 µM (active),
COCCCNCCCCOc1c(Cl)cc(C)cc1Br,inactive,
CCCSc1nc(SCC(=O)NCc2ccccc2)c2c3c(sc2n1)COC(C)(CC)C3 (centres undefined),11.2 µM (active),
COC(=O)N1CCC2(CC1)CN(c1ccccc1)C2,6.31 µM (active),
CN(C)[C@@H]1C(=O)C(C(N)=O)=C(O)[C@]2(O)C(=O)C3=C(O)c4c(O)ccc(Cl)c4[C@H](O)[C@H]3C[C@@H]12,inactive,
COc1ccccc1-c1cc(Nc2ccn[nH]2)ncn1,6.31 µM (active),
O=C(NCCNS(=O)(=O)c1ccccc1Cl)c1cc(OCC(F)(F)F)ccc1OCC(F)(F)F,14.1 µM (active),
CC[C@@]1(O)C(=O)COc2c1cc1n(c2=O)Cc2c-1nc1cccc(C(C)C)c1c2[Si](C)(C)C,inactive,
